Active and inactive are the calls of the source. Rule for the calls: active = hit-call score of the fitted dose curve at least 0.9, where 1 is the maximum; inactive = score below 0.9.

The term AC50 denotes the concentration at which the activity in the assay is half-maximal.

Read-out in the first assay: Glutamate-cysteine ligase catalytic (GCLC), GCLC (gene 2729)
Description: LTEA_HepaRG_GCLC: Life Technologies and Expression Analysis (LTEA) Assay for Glutamate-cysteine ligase catalytic (GCLC) using HepaRG (AID 2283498). To be noted: mRNA level, 48 h; actives raise or lower the signal. The method, boiled down:
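Differentiated HepaRG cells exposed 48 h in serum-free induction medium, eight-point half-log series topping at 100 uM in 0.5% DMSO, duplicates. GCLC mRNA by qRT-PCR normalized to ACTB, GAPDH and POLR2A, fitted bidirectionally versus DMSO.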
`Cc1cc(C)cc(C)c1`: the call was inactive.
Regarding `N#Cc1cccnc1`, the call was inactive.
Regarding `CCCCCCCCCCCCc1cccc(S(=O)(=O)O)c1`, the compound was classed as inactive.
In the case of `Clc1cccc(Cl)c1Cl`, the outcome was inactive.
As for `CC(C)(C)c1ccccc1O`, the outcome was inactive.
On to `CN(C)C(=S)S`, for which the compound was called inactive.
Consider `Oc1cc(Cl)c(Cl)cc1Cl`, for which the outcome was inactive.
`O=C(N[C@H]1CN2CCC1CC2)c1ccc2c(c1)OCCO2`: the compound was called inactive.
Regarding `COc1ccccc1N`, the call was inactive.
Regarding `O=C(O)C1(c2ccc3c(c2)OC[C@H](Cc2ccc(-c4ccccc4)cc2)[C@H]3O)CCCC1`, the concentration at half-maximal activity (AC50) is 75.6 µM (active).
On to `OCCN(CCO)CCO`, for which the call was inactive.
In the case of `Oc1c(Cl)cc(Cl)cc1Cl`, the compound was called inactive.
Consider `Clc1cccc(Cl)c1`, for which the outcome was inactive.
On to `CC(C)O.CC(C)O.OCCN(CCO)CCO.OCCN(CCO)CCO.[Ti]`, for which the outcome was inactive.

Read-out in a further assay: growth arrest and DNA damage 45 (GADD45G), GADD45G (gene 10912)
Description: LTEA_HepaRG_GADD45G: Life Technologies and Expression Analysis (LTEA) Assay for growth arrest and DNA damage 45 (GADD45G) using HepaRG (AID 2283499). The following applies: mRNA level, 48 h; actives raise or lower the signal. The method, boiled down:
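HepaRG, 48 h exposure, top 100 uM, half-log 8-point series, 0.5% DMSO vehicle, duplicates. Readout: GADD45G transcript by qRT-PCR (Fluidigm array), housekeeping-normalised (ACTB/GAPDH/POLR2A). Bidirectional curve fit vs DMSO baseline.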
Regarding `Cc1cc(C)cc(C)c1`, the compound was classed as inactive.
Take `N#Cc1cccnc1`: the compound was classed as inactive.
On to `CCCCCCCCCCCCc1cccc(S(=O)(=O)O)c1`, for which the result was inactive.
For `Clc1cccc(Cl)c1Cl`, the outcome was inactive.
On the same count and under the same terms, as for `CC(C)(C)c1ccccc1O`, the entry is “inactive”; as for `CN(C)C(=S)S`, “inactive”.
Still for that read-out and setting: as for `Oc1cc(Cl)c(Cl)cc1Cl`, the entry is “inactive”.
Same read-out and setting: as for `O=C(N[C@H]1CN2CCC1CC2)c1ccc2c(c1)OCCO2`, the entry is “inactive”; as for `COc1ccccc1N`, “inactive”; as for `O=C(O)C1(c2ccc3c(c2)OC[C@H](Cc2ccc(-c4ccccc4)cc2)[C@H]3O)CCCC1`, “inactive”.
Turning to `OCCN(CCO)CCO`, the outcome was inactive.
On to `Oc1c(Cl)cc(Cl)cc1Cl`, for which the compound was classed as inactive.
As for `Clc1cccc(Cl)c1`, the compound was called inactive.
The same measure, in the same setting: as for `CC(C)O.CC(C)O.OCCN(CCO)CCO.OCCN(CCO)CCO.[Ti]`, the entry is “inactive”.

Read-out in another assay: Glutamate-cysteine ligase regulatory (GCLM), GCLM (gene 2730)
Description: LTEA_HepaRG_GCLM: Life Technologies and Expression Analysis (LTEA) Assay for Glutamate-cysteine ligase regulatory (GCLM) using HepaRG (AID 2283500). The following applies: mRNA level, 48 h; actives raise or lower the signal. The method, boiled down:
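Cells were plated, cultured 48 h, switched to serum-free induction medium, then dosed in duplicate for 48 h at eight half-log concentrations up to 100 uM. RNA was then profiled by qRT-PCR; gain or loss versus DMSO was fitted.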
Turning to `Cc1cc(C)cc(C)c1`, the compound was classed as inactive.
For `N#Cc1cccnc1`, the result was inactive.
For `CCCCCCCCCCCCc1cccc(S(=O)(=O)O)c1`, the compound was called inactive.
Turning to `Clc1cccc(Cl)c1Cl`, the compound was called inactive.
Regarding `CC(C)(C)c1ccccc1O`, the compound was called inactive.
Turning to `CN(C)C(=S)S`, the call was inactive.
`Oc1cc(Cl)c(Cl)cc1Cl`: the compound was called inactive.
Regarding `O=C(N[C@H]1CN2CCC1CC2)c1ccc2c(c1)OCCO2`, the AC50 is 0.112 µM (active).
Turning to `COc1ccccc1N`, the compound was classed as inactive.
`O=C(O)C1(c2ccc3c(c2)OC[C@H](Cc2ccc(-c4ccccc4)cc2)[C@H]3O)CCCC1`: the call was inactive.
The same measure, in the same setting: as for `OCCN(CCO)CCO`, the entry is “inactive”; as for `Oc1c(Cl)cc(Cl)cc1Cl`, “inactive”; as for `Clc1cccc(Cl)c1`, “inactive”.
With `CC(C)O.CC(C)O.OCCN(CCO)CCO.OCCN(CCO)CCO.[Ti]`, the call was inactive.

The values are drawn from PubChem BioAssay (EPA / NIEHS).
